MARV entry inh: Marburg virus entry inhibition; Potency, µM (top dose mostly 37.8 µM), for inactives: at the top dose activity change, negative = inhibition, hits mostly inhibitors; Marburg virus pseudotyped entry inhibition, cell reporter; hit rate 1.8% among 300,000; calls by dose curve; tested in HEK293 cells
VACV Venus inh: vaccinia inhibition (Venus reporter). hit rate 0.46% among 330,000. Vaccinia virus Venus reporter expression, fluorescence. Potency, µM (top dose mostly 36.5 µM), for inactives: at the top dose activity change, negative = inhibition, usual class: inhibitors. AID 720580; calls by dose curve; tested in A549 cells; also: nearly all actives have a fitted effect of over 30% in size
LASV entry inh: inhibitors of Lassa virus binding or cell entry; Lassa virus pseudotype entry inhibition, cell reporter; hit rate 1.2% among 300,000; AID 540256; Potency, µM (highest dose often 37.9 µM), for inactives: at the highest dose activity change, negative = inhibition, actives largely listed as inhibitors; calls by dose curve; tested in HEK293 cells; also: nearly all actives have a fitted effect of over 50% in size
HCV inhibitor: inhibitors of hepatitis C virus infection | Huh7.5.1 HCVcc-Cre infection, luciferase reporter, 44 h | Potency, µM (titrated, usually from 41.8 µM), for inactives: at the highest dose activity change, negative = inhibition, most hits filed as inhibitors | hit rate 3.4% among 340,000 | AID 651820; active = well fitted inhibition curve with a large enough effect; inconclusive = small, poorly fitted or top-dose-only effect, or another doubt; inactive = no such curve, though single readings can be large or run the other way
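HCVcc-Cre virus at an moi near 0.5 was added right after compound to cells cultured 4 h from seeding (1,000 cells/well). Luciferase activity was determined 44 h later, 15 min after substrate addition at RT.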
VACV mCherry inh: vaccinia inhibition (mCherry reporter); AID 720579; Vaccinia virus mCherry reporter infection, fluorescence; Potency, µM (doses to about 36.5 µM), without a hit: at the highest dose activity change, negative = inhibition, actives largely listed as inhibitors; hit rate 0.63% among 310,000; calls by dose curve; tested in A549 cells; also: nearly all actives have a fitted effect of over 35% in size
Active calls of the source: *; i = inactive; ? = inconclusive; · = no result given; [ ] = dose if it differs, or a comment. Sampled rows, rich in hits. Any-hit rate of the full collection: about 4.6%. % is scaled to controls: 0 for no effect and ±100 for the full control effect; potency is read from the fitted curve at half-maximal effect.

SMILES	MARV entry inh	VACV Venus inh	LASV entry inh	HCV inhibitor	VACV mCherry inh
COc1cc(SC)ccc1C(=O)Nc1ccc(C)cc1	-12%[46.1 µM]	?	?	?	-16%
CCCC(=O)Nc1ccc(-c2nc3ncccc3o2)cc1C	?	-10%	0%[46.1 µM]	·	-10%
CC(C)Cc1nc2sc3c(SCC(N)=O)ncnc3c2c2c1CCC2	·	·	·	1%	·
COc1ccc(COC(=O)C2=C(C)NC(=O)NC2c2cccc(Br)c2)cc1 (stereo unspecified)	·	·	·	10µM*	·
Oc1ccccc1-c1cc(-c2cccc(F)c2)n[nH]1	0%	·	?	?	·
COc1cc(C(CCN2CCN(c3ccccc3)CC2)c2c(OC)cc(OC)c3c(C)cc(=O)oc23)cc(OC)c1OC (stereo unspecified)	·	-28%	·	4µM*	-8%
CCc1cc(C(=O)OC)c(NC(=O)c2cc(Br)cs2)s1	11%	·	-11%	-20%	·
COc1ccc(Cl)cc1NC(=O)CSc1nc2c(oc3ccccc32)c(=O)n1Cc1ccco1	-3%[46.1 µM]	-1%	·	·	i
Cc1cnc(-n2ncc(C(=O)NCCc3cccnc3)c2C)nc1-c1cccs1	·	-19%	·	·	?
COc1ccc(OC)c(-c2cc(Cl)c3c(c2)CC(CNC(=O)c2cccnc2SC)O3)c1 (stereo unspecified)	·	-13%	·	·	-15%
CCOC(=O)C1=C(C)n2c(s/c(=C/c3cccc([N+](=O)[O-])c3)c2=O)=NC1c1ccc(O)c(OC)c1 (stereo unspecified)	?	·	?	8.9µM*	·
Cc1cc2c(C)nc3ccccc3c2o1	3%	-35%	14%	11µM*	·
N#CC1=C(N)NC(SCc2ccc(Cl)cc2)=C(C#N)C12CCCCC2	11µM*	?	?	?	·
C/C(=N/OCO/N=C(\C)c1ccc(F)cc1F)c1ccc(F)cc1F	10%	-13%	22%	9%	i
c1ccc(COC(CN2CCCCCC2)CN2CCCCCC2)cc1	·	·	·	10µM*	·
CCOC(=O)N1CCN(C(=O)CSc2nc3ccccc3c(=O)n2-c2ccccc2)CC1	-28%	-21%	8.9µM*	9%	·
CCOC(=O)COc1ccc2ccccc2c1/C=C/[N+](=O)[O-]	4.5µM*	-8%	?	?	-18%
COc1ccc(/C=N/NC(=O)CSc2nnc(CCCc3ccc(OC)c(C)c3)o2)cc1	?	?	7.9µM*	-14%	·
COC(=O)[C@H]1O[C@@H](c2c(OC)c(OC)c(C)c(OC)c2OC)[C@H](C)[C@@H](O)[C@@H]1C	6%[14.2 µM]	·	·	·	·
COc1ccc(-c2cccc(NC(=O)c3cccs3)c2)nn1	2%	-17%	-24%	3.5µM*	-2%
CC1(C)CC(=O)C2=C(C1)O[C@@]1(CCCCN3C(=O)c4ccccc4C3=O)Cc3c(ccc4ccccc34)[C@H]2O1	-27%[14.2 µM]	·	·	·	·
COC(=O)c1ccc(NC(=O)Cn2c(=O)oc3ccccc32)cc1	?	5%	-1%[46.1 µM]	·	2%
Cc1ccc(-n2ncc(C(=O)Nc3cc(Cl)ccc3Cl)c2C2CCNCC2)cc1	?	-21%	?	13µM*	-5%
COc1cc(CNS(=O)(=O)c2ccc3c(c2)CC(C)N3C(=O)C2CCC2)cc(OC)c1OC (stereo unspecified)	·	·	·	10µM*	·
COC(=O)[C@@H]1CCCN1C(=O)c1cc(NC(=O)c2ccccc2)cc2ncn(C3CCCC3)c12	·	0%	·	·	-3%
SMILES	MARV entry inh	VACV Venus inh	LASV entry inh	HCV inhibitor	VACV mCherry inh
Cc1cccc(C)c1OCC(O)CN1CCc2ccccc2C1 (stereo unspecified)	?	-3%	-10%	13µM*	-10%
COc1ccc(NC(=O)C[C@H]2C(=O)N(CCc3ccccc3)C[C@@H]2Cc2ccccc2)cc1	·	-13%	16µM*	·	-5%
Nc1cc(=O)[nH]c(=S)[nH]1	·	-2%	·	·	-6%
Cc1nc(NC(=O)CSc2nc3cccnc3n2C2CCCCC2)sc1C	-10%[46.1 µM]	-25%	-18%	2%	-3%
COc1cc(C(=O)N(Cc2cc3ccc(C)cc3nc2N(C)C)C2CC2)cc(OC)c1OC	·	3%	·	·	-8%
CC(C)(C)c1ccc(-n2nc(C#N)c(Cl)cc2=O)cc1	?	10µM*	?	?	?
CCOC(=O)c1c(-c2ccc(C)o2)csc1NC(=S)NC(=O)c1ccccc1Br	-18%	-22%	26%[14.3 µM]	?	-5%
NC(N)=Nc1ccc(/C=C2\C=Cc3ccccc32)cc1	·	?	·	·	-17%
CC(Nc1ncnc2ccccc12)c1ccccc1 (stereo unspecified)	?	-24%	?	4.5µM*	i
COc1ccc(C(C)=O)cc1CSc1nnc(Nc2ccccc2)s1	18µM*	?	?	?	-14%
COC(=O)C1=C(C(=O)OC)[C@@H]2N(Cc3ccccc3)c3ccccc3[C@@]23C[C@@H](C(=O)OC)N(C(=O)NCCBr)C3=N1	8%[14.2 µM]	·	·	·	·
COc1ccc(CN2C[C@]3(CO)OC(CO)C[C@H]3[S+]2(=O)[O-])cc1 (stereo partly specified)	·	·	5%[46.1 µM]	·	·
Cc1cc(=O)[nH]c(N/N=C/c2c(C)nn(-c3ccccc3)c2C)n1	6%[46.1 µM]	-24%	13%[46.1 µM]	6%	-5%
CCOc1ccccc1NC(=O)c1ccc(NC(=O)c2ccco2)cc1	?	-22%	-3%	10µM*	·
Cc1cc(C)c(S(=O)(=O)Nc2ccc(O)cc2)c(C)c1	?	·	-10%	4%	·
CCCC[C@H](CN[C@@H](CNC)[C@H](C)CC)NCCC12CCC(CC1)C2	·	22µM*	·	?	22µM*
c1ccc2c(-c3nc(C4CCCCC4)no3)cc(-c3ccncc3)nc2c1	?	·	-16%	8.9µM*	·
COc1ccc(-c2sc3cc4c(cc3c2C#Cc2cncn2C)OCO4)cc1	·	-20%	·	5µM*	?
Cc1ccc(Cl)cc1N1CCN(C(=O)c2cc(S(=O)(=O)N3CCCCC3)cn2C)CC1	·	-5%	5%[46.1 µM]	·	-26%
COc1cc2ccccc2cc1C(=O)Nc1ccc(N2CCN(C(=O)C(C)C)CC2)cc1	·	·	·	10µM*	·
COC(=O)[C@@H]1CCCN1C(=O)c1c(OC)cc(=O)n2c1CCN(Cc1cc(OC)ccc1F)CC2	·	-1%	·	·	-6%
CC1=C(C(=O)c2ccccc2)C(c2ccc(OC(F)F)cc2)NC(=S)N1 (stereo unspecified)	4µM*	?	?	?	-12%
COc1ccc(Nc2ncc3c(n2)CCN(Cc2cccc(F)c2F)C3)c(OC)c1	·	-4%	8%[46.1 µM]	·	-12%
CCCCN(C)CC(O)Cn1cc(/C=C/C(=O)c2ccc(OC)c(OC)c2)c2ccccc21 (stereo unspecified)	4.5µM*	-20%	?	·	?
COc1cc(N=Nc2ccc(C)cc2S(N)(=O)=O)c(C)cc1N	-8%[46.1 µM]	-20%	?	25µM*	?
